# Measurements: PMC5540273 (PLoS ONE, 2017)
# Experiments:
# Settings in all cases: concentration: 1 μM, replicates: in singlicate; n = 1
# [1] = tested on: PIKFYVE
# [2] = tested on: PIM1
# [3] = tested on: PIM2
# [4] = tested on: PIM3
# [5] = tested on: PIP5K1A
# [6] = tested on: PIP5K1C
# [7] = tested on: PIP5K2B
# [8] = tested on: T1, PIP5K2C
# T1 construct: gene PIP4K2C
# [9] = tested on: T2, PKAC-alpha
# T2 construct: gene PRKACA
# [10] = tested on: T3, PKAC-beta
# T3 construct: gene PRKACB
# [11] = tested on: PKMYT1
# [12] = tested on: PKN1
# [13] = tested on: PKN2
# [14] = tested on: PLK1
# [15] = tested on: PLK2
# [16] = tested on: PLK3
# [17] = tested on: PLK4
# [18] = tested on: PRKCD
# [19] = tested on: PRKCE
# [20] = tested on: PRKCH
# 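Note: KINOMEscan kinase panel screen.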
SMILES,%Inh [1],%Inh [2],%Inh [3],%Inh [4],%Inh [5],%Inh [6],%Inh [7],%Inh [8],%Inh [9],%Inh [10],%Inh [11],%Inh [12],%Inh [13],%Inh [14],%Inh [15],%Inh [16],%Inh [17],%Inh [18],%Inh [19],%Inh [20]
Cn1ccc2ncnc(Oc3ccc(NC(=O)Nc4ccncc4)c(Cl)c3)c21,8%,0%,13%,1%,24%,5%,11%,0%,1%,2%,2%,0%,0%,0%,8%,0%,0%,6%,0%,16%
Cc1c(Cn2c(C)nn3c(=O)cc(N4CCOC(C)C4)nc23)cccc1C(F)(F)F (stereo not shown) [GSK2344444],46%,11%,0%,0%,0%,0%,0%,0%,4%,17%,0%,0%,0%,0%,0%,0%,0%,0%,0%,0%
O=c1cc(N2CCOCC2)nc2n(Cc3cccc(C(F)(F)F)c3)ccn12 [GSK2297543],0%,11%,0%,0%,0%,28%,9%,1%,0%,8%,0%,29%,5%,3%,0%,0%,0%,8%,0%,9%
NS(=O)(=O)c1cccc(-c2ccc3nccc(-c4cccc(S(N)(=O)=O)c4)c3c2)c1 [GW867253],21%,3%,0%,9%,21%,0%,0%,41%,0%,0%,3%,0%,11%,24%,19%,30%,14%,23%,18%,0%
O=C(Nc1cccc(-c2nn3ncccc3c2-c2ccnc(Nc3cccc(C(F)(F)F)c3)n2)c1)c1c(F)cccc1F [GSK299495],15%,0%,0%,0%,18%,37%,100%,68%,12%,6%,9%,0%,0%,0%,0%,2%,0%,0%,14%,16%
CSc1ccc(-c2cc3ncnc(SCC(=O)O)c3s2)cc1,28%,0%,0%,0%,0%,0%,20%,7%,0%,0%,10%,8%,0%,0%,0%,0%,11%,17%,26%,2%
Cc1ccc(C(=O)NCC(N)=O)cc1-n1c(C)cc(OCc2ccc(F)cc2F)c(Br)c1=O,20%,23%,19%,17%,14%,46%,0%,31%,7%,0%,22%,6%,0%,0%,0%,0%,0%,33%,2%,1%
NS(=O)(=O)CCc1cccc(Nc2nccc(-c3c(-c4cccc(NC(=O)c5c(F)cccc5F)c4)nn4ccccc34)n2)c1 [GSK336735],0%,0%,0%,0%,0%,36%,0%,17%,38%,37%,0%,0%,0%,0%,25%,48%,12%,40%,0%,32%
N#Cc1ccc(-c2cc(-c3c[nH]nc3-c3ccccn3)ccn2)cc1 [GW693028],0%,0%,0%,0%,7%,71%,23%,7%,0%,0%,1%,0%,0%,0%,0%,0%,0%,0%,16%,18%
Cl.Nc1ncnc2occ(-c3ccc(NC(=O)Nc4cc(C(F)(F)F)ccc4F)cc3)c12 [SB-707548],25%,23%,0%,0%,28%,57%,36%,45%,9%,0%,0%,0%,0%,5%,98.8%,98%,35%,27%,10%,1%
c1ccc(-c2cc(-c3c[nH]nc3-c3ccccn3)ccn2)cc1 [GW576604],0%,0%,0%,0%,19%,58%,0%,30%,5%,0%,3%,9%,0%,0%,0%,0%,0%,0%,0%,0%
